This passage reports growth results from PubChem BioAssay (NCI).

Holding throughout (assay): NCI-60 one-dose screen, 48 h (100 = growth as untreated, 0 = no growth, -100 = all killed)
Common to all, as to conditions: 10 µM unless noted

The test system of test [1] is DU-145 prostate.
In test [2] the test system is K-562 leukemia.
Test [3] deals with MALME-3M melanoma.
The subject of test [4] is MDA-MB-231 breast.
Test [5] concerns RXF 393 renal.
For test [6], the system named is SF-268 CNS.
For test [7], the system named is SF-295 CNS.
Test [8] deals with SF-539 CNS.
Test [9] deals with UACC-257 melanoma.
Test [10] concerns M14 melanoma.
Test [11] has as its system HCT-15 colon.
The test system of test [12] is HT29 colon.
In test [13] the test system is SNB-75 CNS.
For test [14], the system named is SNB-19 CNS.
In test [15] the test system is U251 CNS.
In test [16] the test system is PC-3 prostate.
The subject of test [17] is SK-MEL-5 melanoma.
For test [18], the system named is UACC-62 melanoma.
Test [19] deals with LOX IMVI melanoma.
Test [20] concerns SK-MEL-28 melanoma.

About 83,000 compounds went through this panel and 20% of them were active in at least one assay; those are over-represented in the sample as a whole.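 Note: values are percent growth. 100 is the growth of untreated cells, values between 100 and 0 indicate rising inhibition; between -100 and 0 indicates cell death.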 Values without a mark were called inactive. Active and inactive are the calls of the source. How the source made its calls: active means growth percent below 10; inactive means the rest.

As to `CCCn1cnc2c(c1=N)C(c1ccc(F)cc1)c1sc3c(F)cccc3c1O2` (stereo not given), the growth is 76.6% in test [1]; 16.9% in [2]; 54.1% in test [3]; 63.3% in test [4]; 52.2% in test [5]; 49.6% in test [6]. The growth in [7] is 27.7%; in test [8] it was 32.6%; in test [9] it was 73.4%; in test [10] it was 39.3%; in [11], 28%; in test [12] it was 63.6%. For the same molecule, the growth was 26% in test [13]; 35.4% in [14]; 30.8% in test [15]; 50.1% in [16]; 42.2% in [17]; 12.1% in test [18]. Further, the growth in test [19] is 43.4%; in test [20], 56%.

For `CC(=O)OC[C@]12CC[C@@H]([C@@H](C)c3nnc(-c4ccncc4)o3)[C@@H]1[C@H]1CC[C@@H]3[C@@]4(C)CC[C@H](OC(C)=O)C(C)(C)[C@@H]4CC[C@@]3(C)[C@]1(C)CC2`, the growth is 102% in test [1]; 46.4% in test [2]; 99.7% in test [3]; 76.3% in [4]; 104% in [5]; 92% in [6]. Besides, the growth was 74.9% in [7]; 94.2% in [8]; 75.3% in test [9]; 91% in [10]; 77.5% in [11]; 63.8% in test [12]. Also, the growth was 103% in test [13]; 82.7% in test [14]; 64.1% in [15]; 33.5% in test [16]; 74.3% in test [17]; 58.2% in test [18]. The growth was 77.2% in [19] and 92.8% in [20].

On to `CN(C)CCCC1(c2ccc(F)cc2)OCc2cc(-c3ccc4cc[nH]c4c3)ccc21` (stereo not given), for which the growth in [1] was 35.7%; in [2], -20.1% (active); in test [3], 11%; in test [4], 16%; in test [5], 45.8%; in test [6] it was 54%. The growth in [7] was 74.5%; in test [8] it was 67.8%; in [9], 79.1%; in test [10] it was -56.8% (active); in test [11] it was 25.8%; in test [12], 4.73% (active). Further, the growth in test [13] was 33.8%; in test [14], 69.2%; in [15], 17.5%; in test [16], 43.5%; in [17] it was 56.6%; in test [18], 56.9%. Besides, the results for the growth in test [19] and in test [20] were -83.4% (active) and 64.1%, respectively.

`COC(=O)c1c2c(n3ccccc13)C(=O)c1ccccc1C2=O`: the growth was 69.4% in test [1]; 54.9% in test [2]; 55.8% in test [3]; 64.4% in [4]; 72.1% in test [5]; 74% in test [6]. The growth in test [7] is 64.5%; in [8], 89.5%; in [9] it was 70.4%; in test [10], 63.6%; in test [11], 51.4%; in test [12], 55.3%. Moreover, the growth in [13] is 113%; in [14], 62.5%; in test [15], 61.6%; in test [16] it was 47.2%; in test [17], 18.1%; in [18], 65.7%. Further, the growth was 49.3% in test [19] and 106% in test [20].

Turning to `O=C1Nc2c(C(=O)O)cccc2/C1=N/c1n[nH]c(=S)s1`, the growth in [1] is 98.5%; in [2] it was 41.3%; in [3], 105%; in [4] it was 86.2%; in [5] it was 112%; in test [6], 83.3%. In addition, the growth in [7] was 94.7%; in test [8] it was 91.9%; in test [9], 99.6%; in [10], 90.9%; in [11], 88.8%; in [12], 105%. The growth in [13] is 98.8%; in test [14] it was 95.1%; in [15], 84.9%; in [16] it was 84.2%; in [17], 102%; in [18], 49.6%. Besides, the growth was 61.2% in [19] and 107% in test [20].

For `O=C(N/N=C/c1cc(Cl)ccc1O)c1ccccc1Nc1ccnc(C(F)(F)F)c1`, the growth is 25.8% in [1]; 89.3% in test [2]; -18.7% (active) in test [3]; 50.4% in test [4]; 58.3% in test [5]; 18.3% in [6]. The growth in [7] is 28.9%; in test [8], -4.43% (active); in test [9] it was 42.8%; in [10], 23.6%; in test [11] it was 30.4%; in test [12] it was 39.2%. The growth in test [13] was 57.6%; in test [14] it was 21%; in test [15] it was 16.7%; in test [16], 32.9%; in test [17], 2.92% (active); in [18], -12% (active). For the same molecule, the growth was 13.2% in test [19] and 59.1% in test [20].

As to `CCCCNC(=O)c1cc([N+](=O)[O-])cc(C2CCCCC2)c1O`, the growth in test [1] is 57.6%; in test [2], 28.2%; in test [3] it was 1.91% (active); in test [4], 31.4%; in test [5] it was 42%; in test [6], 43.9%. Moreover, the growth in test [7] is 15.9%; in [8], 47.9%; in [9], 24.6%; in test [10], 44.4%; in test [11] it was 42.7%; in test [12], 69.7%. The growth in test [13] was 58.6%; in [14] it was 40.3%; in test [15], 24.1%; in test [16], 27.1%; in test [17], -12.6% (active); in test [18], 20.3%. Besides, the values for the growth in test [19] and in [20] were 36.2% and 34.3%, respectively.
